Experimental data reported in PubChem BioAssay (NCI).
The panel holds about 83,000 compounds, 20% with a hit somewhere; the sample as a whole holds those more often.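 Method: cells in 96-well plates; compound added at one concentration; 48 h incubation; percent growth measured; values under 10 scored active.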 Unmarked numbers belong to inactive results. Activity calls are given as the source filed them.

How the values were obtained:
Test in all cases: NCI-60 one-dose screen, 48 h (100 = growth as untreated, 0 = no growth, -100 = all killed)
Conditions in all cases: 10 µM unless noted
NCI-H23 lung = system: NCI-H23 lung
NCI-H226 lung = system: NCI-H226 lung
NCI-H322M lung = system: NCI-H322M lung
HOP-62 NSCLC = system: HOP-62 NSCLC
NCI-H460 lung = system: NCI-H460 lung
HOP-92 NSCLC = system: HOP-92 NSCLC
NCI-H522 lung = system: NCI-H522 lung
A549/ATCC NSCLC = system: A549/ATCC NSCLC
786-0 renal = system: 786-0 renal
COLO 205 colon = system: COLO 205 colon

Row | Compound | growth (NCI-H23 lung) [%] | growth (NCI-H226 lung) | growth (NCI-H322M lung) [%] | growth (HOP-62 NSCLC) | growth (NCI-H460 lung) | growth (HOP-92 NSCLC) | growth (NCI-H522 lung) | growth (A549/ATCC NSCLC) | growth (786-0 renal) | growth (COLO 205 colon)
1 | FC(F)(F)c1cn(CC2CNC2)c2ncnc(Cl)c12 | 104 | 102% | 111 | 102% | 105% | 114% | 89.7% | 94.3% | 107% | 106%
2 | O=C(Nc1cccc(-n2ccc3c(NC(=O)c4ccccc4)nccc32)c1)Nc1ccc(Cl)c(C(F)(F)F)c1 | 13 | 21.7% | 39.5 | 33.4% | -0.783% (active) | 2.86% (active) | -51.5% (active) | 9.59% (active) | -14.8% (active) | -51.6% (active)
3 | Cc1ccc[n+](CC(=O)c2cccc3ccccc23)c1 | 102 | 96.2% | 97 | 100% | 111% | 97.1% | 101% | 111% | 93.8% | 101%
4 | Clc1ccc(CN2COc3c(ccc4cccnc34)C2)cc1Cl | 13.5 | -11.5% (active) | 12.3 | -2.68% (active) | -26.2% (active) | -9.87% (active) | -56.7% (active) | -4.93% (active) | -63.3% (active) | 12%
5 | CC(=O)Nc1ccc(OC(=O)c2ccccc2O)cc1 | 99.5 | 106% | 111 | 99.8% | 106% | 85% | 106% | 102% | 107% | 108%
6 | C=C1C(=O)O[C@H]2[C@H]1CC/C(CNC(=O)/C1=C/CC[C@@]3(C)O[C@H]3[C@H]3OC(=O)C(=C)[C@@H]3CC1)=C\CC[C@@]1(C)O[C@@H]21 | 99.6 | 92.4% | 96 | 93.8% | 104% | 84.5% | -28.3% (active) | 91% | 93.1% | 71.8%
7 | Cc1cccc(CC(=O)c2ccccc2)n1 | 94.5 | 95.8% | 87.3 | 78.4% | 95.7% | 82.2% | 80.9% | 74.2% | 94.4% | 103%
8 | COc1cc2ncnc(Oc3ccc(NC(=O)Nc4ccc(CN5CCOCC5)c(C(F)(F)F)c4)c4ccccc34)c2cc1OC | 16.8 | 1.53% (active) | 19.3 | 66.8% | 25.4% | -2.3% (active) | 19.8% | 23.1% | 37.1% | 13.4%
9 | COC(=O)CCCNS(=O)(=O)c1cc(C(=O)Nc2ccc(NC(=O)c3cc(S(=O)(=O)NCCCC(=O)OC)c(O)c(O)c3O)cc2)c(O)c(O)c1O | 92.4 | 98.4% | 89.4 | 98.5% | 97.3% | 115% | 86.1% | 83.2% | 112% | 114%
10 | CCc1c(C)c2cc(-n3c(-c4ccc(OC)cc4)csc3=N)c(O)c(C)c2oc1=O | 26.7 | 56% | 54.5 | 30.4% | 11.1% | 33.5% | -46.5% (active) | 26.3% | 21.5% | 12.6%
11 | CCN(CC)CCNCC(O)Cc1ccc(OC)cc1 (stereo not given) | 103 | 90.5% | 91.4 | 102% | 107% | 81.4% | 66.1% | 96% | 98.5% | 111%
12 | CN(C)CCNc1nc2ccccc2c2c(=O)c3ccccc3sc12 | 31.8 | 36.5% | 43.1 | 21.7% | 1.33% (active) | 4.02% (active) | 14.4% | 13.2% | 28.6% | -79.6% (active)
13 | O[C@@H]1CCO[C@H](c2ccc3ccccc3c2)C1 | 95.3 | 96.8% | 104 | 99.5% | 107% | 93.1% | 87.9% | 96.7% | 98.7% | 106%
